# Measurements: PubChem BioAssay
# The source made the active and inactive calls.
# How the values were obtained:
# [1] = system: PRMT1 (protein arginine N-methyltransferase 1); test: PRMT1 binders on small-molecule microarrays, primary screen, biochemical, small-molecule microarray, 635 nm fluorescence (AID 1088); conditions: small-molecule microarray binding, higher = more signal;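 note: binding of Prmt1 protein to compounds spotted on small-molecule microarray slides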
# [2] = yeast growth modulation, basal conditions, primary screen, YJM789 clinical isolate, OD600, 24 h (AID 1089);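 note: growth of clinical yeast isolate S. cerevisiae YJM 789 seeded 1000 cells per well; test concentration not given here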; conditions: S. cerevisiae YJM789 growth, higher = more signal, called active from +8 up or from −8 down
# [3] = fission yeast growth modulation, primary screen, strain 972, OD600, 24 h, no modulator (AID 1090);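 note: basal condition with compound alone and no growth modifier present; test concentration not given here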; conditions: S. pombe 972 growth, higher = more signal, called active from +8 up or from −8 down
# [4] = S. cerevisiae growth modulation with rapamycin, primary screen, strain BY4716, OD600, 96 h (AID 1091); conditions: higher = more signal, called active from +8 up or from −8 down; note: test concentration not given here
# [5] = target: Torsin-1A-interacting protein 2 (Homo sapiens) (UniProt Q8NFQ8); test: LULL1 binders on small-molecule microarray, primary screen, cell lysate, human LULL1 lysate, 635/667 nm fluorescence (AID 1092); conditions: hLULL1 lysate binding, 635 nm fluorescence, higher = more signal;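 note: probe is lysate of COS7 cells overexpressing human LULL1; score merges per-feature 667 nm fluorescence with signal-to-noise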
# Sequence of Torsin-1A-interacting protein 2 (Homo sapiens) (Q8NFQ8 whole entry, looked up): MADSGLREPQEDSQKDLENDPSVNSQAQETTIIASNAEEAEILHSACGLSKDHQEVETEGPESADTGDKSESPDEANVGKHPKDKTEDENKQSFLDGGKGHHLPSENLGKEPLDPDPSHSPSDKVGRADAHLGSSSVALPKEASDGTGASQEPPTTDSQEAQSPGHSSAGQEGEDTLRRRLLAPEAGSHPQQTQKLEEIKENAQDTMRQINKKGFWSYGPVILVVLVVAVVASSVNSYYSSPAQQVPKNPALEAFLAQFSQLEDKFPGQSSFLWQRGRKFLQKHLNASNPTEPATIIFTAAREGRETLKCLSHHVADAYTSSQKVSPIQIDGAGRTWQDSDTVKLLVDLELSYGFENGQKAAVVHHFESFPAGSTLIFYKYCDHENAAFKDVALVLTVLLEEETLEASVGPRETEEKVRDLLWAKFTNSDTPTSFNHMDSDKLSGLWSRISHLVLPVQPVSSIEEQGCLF
# [6] = E. coli growth modulation, two-sided OD650, primary screen, E. coli filamentation project, strain DRC41, 24 h (AID 1093); conditions: OD650, 24 h, higher = more signal, called active from +8 up or from −8 down;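 note: MC1000 strain lacking acrAB efflux and sulA so SOS filamentation is blocked; test concentration not given here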
# [7] = small-molecule microarray binders of probe aLefty2, primary screen, biochemical, biotinylated probe, 635/667 nm fluorescence (AID 1094); conditions: higher = more signal;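 note: score merges spot fluorescence near 667 nm with spot signal-to-noise ratio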
# [8] = system: Noggin (protein binding on small-molecule microarray); test: Noggin binders on small-molecule microarray, primary screen, biochemical, 635/667 nm fluorescence (AID 1095); conditions: 635 nm fluorescence, higher = more signal;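 note: score merges 667 nm feature fluorescence with signal to noise over triplicate slides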
# [9] = target: Neurogenic locus notch homolog protein 3 (Homo sapiens) (UniProt Q9UM47); test: NOTCH3 binders on small-molecule microarray, primary screen, biochemical, 635/667 nm fluorescence (AID 1096); conditions: NOTCH3 binding, 635 nm fluorescence, higher = more signal
# Sequence of Neurogenic locus notch homolog protein 3 (Homo sapiens) (Q9UM47 whole entry, looked up): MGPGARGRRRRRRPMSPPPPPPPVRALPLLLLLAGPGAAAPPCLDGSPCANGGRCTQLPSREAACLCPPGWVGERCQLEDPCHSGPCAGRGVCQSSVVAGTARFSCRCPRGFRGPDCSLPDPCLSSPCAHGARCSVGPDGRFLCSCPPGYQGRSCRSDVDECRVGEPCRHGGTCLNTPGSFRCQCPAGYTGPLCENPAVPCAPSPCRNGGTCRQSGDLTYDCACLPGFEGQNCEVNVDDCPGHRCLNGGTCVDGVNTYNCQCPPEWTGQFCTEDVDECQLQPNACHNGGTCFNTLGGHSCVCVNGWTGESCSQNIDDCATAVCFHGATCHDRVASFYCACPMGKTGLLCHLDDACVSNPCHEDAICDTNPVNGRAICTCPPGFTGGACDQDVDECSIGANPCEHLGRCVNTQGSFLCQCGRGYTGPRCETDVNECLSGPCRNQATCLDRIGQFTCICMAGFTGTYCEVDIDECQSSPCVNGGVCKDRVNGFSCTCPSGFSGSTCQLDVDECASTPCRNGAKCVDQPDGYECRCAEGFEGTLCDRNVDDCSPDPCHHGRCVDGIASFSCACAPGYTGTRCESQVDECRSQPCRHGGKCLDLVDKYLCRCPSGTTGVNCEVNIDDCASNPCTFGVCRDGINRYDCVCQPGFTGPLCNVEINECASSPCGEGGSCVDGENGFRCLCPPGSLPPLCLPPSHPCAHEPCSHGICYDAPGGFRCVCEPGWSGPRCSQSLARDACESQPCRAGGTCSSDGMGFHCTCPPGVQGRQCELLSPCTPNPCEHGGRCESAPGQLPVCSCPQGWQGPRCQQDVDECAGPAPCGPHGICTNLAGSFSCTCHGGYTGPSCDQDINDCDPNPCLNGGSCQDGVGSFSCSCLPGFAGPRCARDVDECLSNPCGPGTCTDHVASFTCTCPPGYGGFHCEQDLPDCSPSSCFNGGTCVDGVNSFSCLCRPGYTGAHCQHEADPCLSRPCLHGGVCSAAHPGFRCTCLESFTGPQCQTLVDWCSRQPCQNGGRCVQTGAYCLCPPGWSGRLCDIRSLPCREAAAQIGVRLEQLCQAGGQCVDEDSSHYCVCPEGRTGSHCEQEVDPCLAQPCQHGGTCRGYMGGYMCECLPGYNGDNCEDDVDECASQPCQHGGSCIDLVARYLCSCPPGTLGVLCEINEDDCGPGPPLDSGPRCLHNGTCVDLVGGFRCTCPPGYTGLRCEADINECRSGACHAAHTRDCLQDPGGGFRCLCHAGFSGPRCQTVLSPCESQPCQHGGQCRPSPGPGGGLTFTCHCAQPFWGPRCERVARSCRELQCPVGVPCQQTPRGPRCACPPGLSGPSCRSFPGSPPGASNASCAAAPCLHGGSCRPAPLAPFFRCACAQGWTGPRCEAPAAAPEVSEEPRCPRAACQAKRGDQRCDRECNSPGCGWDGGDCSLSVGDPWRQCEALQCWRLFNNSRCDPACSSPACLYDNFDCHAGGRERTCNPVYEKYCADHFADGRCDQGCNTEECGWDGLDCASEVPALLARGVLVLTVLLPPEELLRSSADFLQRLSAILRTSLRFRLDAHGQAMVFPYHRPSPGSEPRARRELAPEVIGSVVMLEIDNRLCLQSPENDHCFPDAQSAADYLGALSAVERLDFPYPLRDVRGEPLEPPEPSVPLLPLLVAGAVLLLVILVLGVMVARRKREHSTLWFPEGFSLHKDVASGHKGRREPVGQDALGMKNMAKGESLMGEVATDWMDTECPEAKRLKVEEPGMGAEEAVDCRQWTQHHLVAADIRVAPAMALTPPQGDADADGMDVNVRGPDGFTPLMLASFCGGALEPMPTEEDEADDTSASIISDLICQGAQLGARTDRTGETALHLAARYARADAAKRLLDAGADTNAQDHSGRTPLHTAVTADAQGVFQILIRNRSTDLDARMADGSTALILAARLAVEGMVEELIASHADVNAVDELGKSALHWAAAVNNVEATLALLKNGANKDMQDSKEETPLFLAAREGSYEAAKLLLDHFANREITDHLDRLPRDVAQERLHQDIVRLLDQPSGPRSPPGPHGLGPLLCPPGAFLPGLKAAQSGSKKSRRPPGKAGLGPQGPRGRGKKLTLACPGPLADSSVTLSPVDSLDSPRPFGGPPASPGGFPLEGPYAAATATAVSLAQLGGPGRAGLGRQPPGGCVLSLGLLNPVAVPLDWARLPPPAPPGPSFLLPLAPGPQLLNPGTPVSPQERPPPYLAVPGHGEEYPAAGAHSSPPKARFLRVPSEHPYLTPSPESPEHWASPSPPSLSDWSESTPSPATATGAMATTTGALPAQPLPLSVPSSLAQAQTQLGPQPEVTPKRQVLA
# [10] = small-molecule microarray binders of probe aEGFR, primary screen, biochemical, biotinylated probe, 635/667 nm fluorescence (AID 1097); conditions: higher = more signal;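 note: probe is a biotinylated anti-EGFR antibody binding compounds printed on slides; score combines fluorescence near 667 nm and signal to noise of each spot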
# [11] = system: Plasmodium falciparum Sir2 (PF13_0152, Sir2A); test: pfSir2 binders on small-molecule microarrays, primary screen, biochemical, small-molecule microarray, 635 nm fluorescence (AID 1098); conditions: small-molecule microarray binding, fluorescence 635 nm; higher = more signal;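 note: score merges spot fluorescence intensity with its signal-to-noise ratio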
# [12] = small-molecule microarray binders of probe aDKK1, primary screen, biochemical, biotinylated probe, 635/667 nm fluorescence (AID 1099); conditions: higher = more signal;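 note: score merges 667nm spot fluorescence with signal to noise across triplicate slides; reference of the scale not given here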
# [13] = small-molecule microarray binders of probe aCHRDL2, primary screen, biochemical, biotinylated probe, 635/667 nm fluorescence (AID 1100); conditions: higher = more signal
# [14] = splicing luciferase reporter signal modulators, primary screen, spliceosome inhibition project, cell-based, HEK293, splice +/- reporter (AID 1101); conditions: luminescence, 24 h, higher = more signal, called active from +8 up or from −8 down;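 note: HEK293 cells carrying a splicing-competent luciferase reporter gene; test concentration not given here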
# [15] = target: Fibroblast growth factor 10 (Homo sapiens) (UniProt O15520); test: FGF10 binders on small-molecule microarrays, primary screen, biochemical, small-molecule microarray, 635 nm fluorescence (AID 1102); conditions: FGF10 binding, fluorescence 635 nm, higher = more signal
# Sequence of Fibroblast growth factor 10 (Homo sapiens) (O15520 whole entry, looked up): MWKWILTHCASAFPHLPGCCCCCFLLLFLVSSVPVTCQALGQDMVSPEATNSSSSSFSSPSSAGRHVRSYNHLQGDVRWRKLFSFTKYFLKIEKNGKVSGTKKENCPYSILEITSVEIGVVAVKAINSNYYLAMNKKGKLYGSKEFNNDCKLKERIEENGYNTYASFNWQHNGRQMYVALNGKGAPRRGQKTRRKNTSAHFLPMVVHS
# [16] = system: glycogen synthase kinase-3 (GSK3A per assay name; protocol says GSK3B); test: GSK3 binders on small-molecule microarrays, primary screen, biochemical, small-molecule microarray, 635 nm fluorescence, GSK3A (AID 1103); conditions: small-molecule microarray binding, fluorescence 635 nm; higher = more signal; note: the record names both GSK3A and GSK3B
# [17] = target: Epidermal growth factor receptor (Homo sapiens) (UniProt P00533); test: EGFR binders on small-molecule microarrays, primary screen, biochemical, small-molecule microarray, 635 nm fluorescence (AID 1104); conditions: EGFR binding, higher = more signal;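 note: score merges 667 nm emission intensity with spot signal to noise over triplicate slides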
# Sequence of Epidermal growth factor receptor (Homo sapiens) (P00533 whole entry, looked up): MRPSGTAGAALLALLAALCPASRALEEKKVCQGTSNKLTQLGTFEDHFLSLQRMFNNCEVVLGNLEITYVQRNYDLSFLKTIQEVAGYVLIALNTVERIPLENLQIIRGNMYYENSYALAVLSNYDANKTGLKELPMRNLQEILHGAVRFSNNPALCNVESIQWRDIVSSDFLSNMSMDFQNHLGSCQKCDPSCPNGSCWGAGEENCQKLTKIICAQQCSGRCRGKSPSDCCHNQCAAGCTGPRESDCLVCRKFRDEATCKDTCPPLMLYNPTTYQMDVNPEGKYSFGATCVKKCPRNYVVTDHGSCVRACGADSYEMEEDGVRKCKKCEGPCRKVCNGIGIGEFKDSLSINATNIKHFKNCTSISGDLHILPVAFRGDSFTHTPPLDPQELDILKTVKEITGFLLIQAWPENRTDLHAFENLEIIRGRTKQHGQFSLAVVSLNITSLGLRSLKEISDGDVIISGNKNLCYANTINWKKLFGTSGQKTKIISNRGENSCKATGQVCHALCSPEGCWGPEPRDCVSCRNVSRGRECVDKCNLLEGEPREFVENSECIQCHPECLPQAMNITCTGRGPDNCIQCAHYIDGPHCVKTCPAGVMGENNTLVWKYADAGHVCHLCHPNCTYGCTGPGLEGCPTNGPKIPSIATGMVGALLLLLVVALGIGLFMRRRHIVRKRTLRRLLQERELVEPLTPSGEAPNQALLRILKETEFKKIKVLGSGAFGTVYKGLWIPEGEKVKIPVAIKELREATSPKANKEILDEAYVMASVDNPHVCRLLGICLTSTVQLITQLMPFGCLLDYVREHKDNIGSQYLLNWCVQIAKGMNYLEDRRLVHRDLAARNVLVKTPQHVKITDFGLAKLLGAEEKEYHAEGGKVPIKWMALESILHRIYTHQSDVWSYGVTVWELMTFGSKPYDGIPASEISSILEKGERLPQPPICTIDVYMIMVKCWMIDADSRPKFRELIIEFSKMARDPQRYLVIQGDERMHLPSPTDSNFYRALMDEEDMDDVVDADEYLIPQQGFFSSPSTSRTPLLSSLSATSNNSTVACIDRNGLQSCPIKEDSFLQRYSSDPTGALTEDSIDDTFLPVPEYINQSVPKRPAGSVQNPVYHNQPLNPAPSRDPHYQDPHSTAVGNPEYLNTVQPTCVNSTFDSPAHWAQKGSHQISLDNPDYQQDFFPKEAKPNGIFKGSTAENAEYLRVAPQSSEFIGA
# [18] = target: Follistatin-related protein 3 (Homo sapiens) (UniProt O95633); test: FSTL3 binders on small-molecule microarrays, primary screen, biochemical, small-molecule microarray, 635 nm fluorescence (AID 1105); conditions: FSTL3 binding, higher = more signal;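 note: score merges emission near 667 nm and signal to noise per printed spot across three slides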
# Sequence of Follistatin-related protein 3 (Homo sapiens) (O95633 whole entry, looked up): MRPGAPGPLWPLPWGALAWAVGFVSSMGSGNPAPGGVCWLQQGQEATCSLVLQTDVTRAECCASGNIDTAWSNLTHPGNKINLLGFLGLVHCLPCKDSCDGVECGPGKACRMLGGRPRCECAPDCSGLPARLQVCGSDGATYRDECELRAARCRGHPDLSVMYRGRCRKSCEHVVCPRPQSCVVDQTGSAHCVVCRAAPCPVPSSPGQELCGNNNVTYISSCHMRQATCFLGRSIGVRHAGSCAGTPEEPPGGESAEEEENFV
# [19] = target: Dickkopf-related protein 1 (Homo sapiens) (UniProt O94907); test: DKK1 binders on small-molecule microarrays, primary screen, biochemical, small-molecule microarray, 635 nm fluorescence scan (AID 1106); conditions: DKK1 binding, higher = more signal;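 note: score merges emission near 667 nm with signal to noise over three replicate slides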
# Sequence of Dickkopf-related protein 1 (Homo sapiens) (O94907 whole entry, looked up): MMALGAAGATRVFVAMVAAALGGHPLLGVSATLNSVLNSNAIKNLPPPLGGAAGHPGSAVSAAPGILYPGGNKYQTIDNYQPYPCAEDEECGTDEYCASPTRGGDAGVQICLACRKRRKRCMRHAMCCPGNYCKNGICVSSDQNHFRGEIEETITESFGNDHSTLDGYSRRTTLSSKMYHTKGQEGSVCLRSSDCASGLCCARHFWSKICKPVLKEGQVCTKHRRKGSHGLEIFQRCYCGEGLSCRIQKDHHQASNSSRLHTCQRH
# [20] = system: Inhibin beta A chain (activin A); test: INHBA (activin A) binders on microarrays, primary screen, biochemical, small-molecule microarray, 635 nm fluorescence scan (AID 1107); conditions: small-molecule microarray binding, higher = more signal;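 note: mouse activin A protein probed at 4.33 µg/mL on printed slides; score merges bound-protein fluorescence near 667 nm with spot signal-to-noise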
Structure (SMILES),composite z-score [1],z-score [2],z-score [3],z-score [4],composite z-score [5],z-score [6],composite z-score [7],composite z-score [8],composite z-score [9],composite z-score [10],composite z-score [11],composite z-score [12],composite z-score [13],z-score [14],composite z-score [15],composite z-score [16],composite z-score [17],composite z-score [18],composite z-score [19],composite z-score [20]
CC=CC(O)C1C=CC2C(=O)NC(=O)C2N1Nc1ccc(Cl)cc1Cl (stereo not given),-0.193,-6.04 (inactive),-2 (inactive),0.624 (inactive),2.28,-1.13 (inactive),0.0598,-0.376,0.0204,-0.148,0.547,0.171,0.55,1.9 (inactive),0.506,-1.11,0.277,0.46,0.522,1.42
O=C1[C@H]2C=C(I)[C@H](C[C@@H]2c2ccccc2)[C@@]12CO2,0.298,-3.2 (inactive),-19.3 (active),-2.84 (inactive),-0.0459,-0.924 (inactive),-0.238,0.355,-0.183,-0.139,-0.506,-0.322,-0.197,0.523 (inactive),0.0211,-0.326,0.384,-0.461,0.485,1.15
COCCOC(=O)N1C(=O)[C@@]2(c3cc(C#CCC(C(=O)OC)C(=O)OC)ccc31)[C@H](C(=O)Nc1nc3ccccc3s1)[C@H]1C(=O)O[C@H](c3ccccc3)[C@H](c3ccccc3)N1[C@@H]2c1ccc(OCCO)cc1,1.54,1.74 (inactive),0.657 (inactive),2.14 (inactive),1.43,1.43 (inactive),0.483,1.89,1.05,0.232,0.659,0.0831,0.164,0.0491 (inactive),1.48,1.32,1.03,1,1.04,0.286
CCOc1cc(C(O)C2C=CC3C(=O)N(c4ccccc4)C(=O)C3N2Nc2ccccc2F)ccc1O (stereo not given),0.196,1.54 (inactive),-0.428 (inactive),1.81 (inactive),3.01,-0.199 (inactive),0.615,-0.596,0.0983,0.561,1.53,1.42,0.762,0.101 (inactive),0.208,-0.186,0.232,-0.271,-0.344,0.604
CN1C(=O)C2C=CC(C(O)c3ccc(-c4ccccc4)s3)N(NC(=O)OC(C)(C)C)C2C1=O (stereo not given),0.938,-0.673 (inactive),1.47 (inactive),0.0406 (inactive),2.92,-0.328 (inactive),0.367,-0.0619,0.687,-0.033,0.871,0.625,1.04,2.11 (inactive),0.171,0.484,0.609,1.02,0.207,0.86
CN(C)CCCC[C@@H]1NC(=O)[C@H]2C[C@@H](C(=O)O)[C@@H](c3ccc(O)cc3)N2C1=O,1.54,-0.116 (inactive),-1.99 (inactive),0.193 (inactive),4.23,2.11 (inactive),1.55,2.16,1.02,1.33,2.03,2.45,1.64,-1.28 (inactive),1.55,1.44,1.85,1.53,2.03,1.98
COCCOC(=O)N1C(=O)[C@@]2(c3cc(C#CCC(C(=O)OC)C(=O)OC)ccc31)[C@H](C(=O)Nc1nc3ccccc3s1)[C@H]1C(=O)O[C@H](c3ccccc3)[C@H](c3ccccc3)N1[C@@H]2c1ccc(O)cc1,1.53,1.42 (inactive),0.431 (inactive),1.16 (inactive),2.51,0.28 (inactive),0.0085,0.92,1.04,0.107,1.42,0.0737,0.309,-0.88 (inactive),1.34,1.3,0.861,1.41,1.06,0.157
CC(C)N1C(=O)C[C@@](C(=O)NCCN2CCOCC2)(c2ccc([N+](=O)[O-])cc2)[C@H]1c1ccc(CO)cc1,0.266,-1.77 (inactive),-0.274 (inactive),-1.76 (inactive),3.61,0.214 (inactive),-0.001,0.193,-0.958,-0.228,1.88,-0.477,0.447,-0.286 (inactive),-0.945,-0.175,-1.12,-0.854,-1.03,0.16
CN1C(=O)[C@@H]2[C@@H](CC(COc3ccccc3)=C3[C@@H](CCc4ccccc4)OB(O)C[C@@H]32)C1=O,0.359,-0.973 (inactive),-0.793 (inactive),-0.862 (inactive),0.384,-0.372 (inactive),-0.205,0.231,-0.138,-0.15,1.11,-0.003,0.0414,0.341 (inactive),0.311,-0.557,-0.133,0.128,0.109,0.515
NC(=O)NCC#Cc1ccc2c(c1)[C@]1(C(=O)N2)[C@H](c2ccc(OCCO)cc2)N2[C@H](c3ccccc3)[C@H](c3ccccc3)OC(=O)[C@H]2[C@@H]1C(=O)NC[C@H](O)c1ccccc1,0.26,2.87 (inactive),1.98 (inactive),3.9 (inactive),0.741,2.55 (inactive),0.0041,0.565,-0.311,-0.141,1.24,0.0619,0.909,0.199 (inactive),0.131,-0.708,-0.256,-0.216,-0.229,0.902
